Tested on: VDR:RXRa (NR concentration 270 nM, RXRa partner concentration 90 nM)
Test: PBM binding z-score (relative to random genomic background probes); higher = stronger binding; sequences stand for … in GC…GCGATTGACAGCGTAGAATGAAGG
Experimental: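 Protein-binding microarray (Agilent 4x180K custom design, double-stranded 60-nt probes: 5' GC cap, 34-nt variable region, 24-nt constant primer region; full probe sequence given). Purified or IVT nuclear receptor:RXRα heterodimers (3:1 NR:RXRα, mostly 270:90 nM) or homodimers were incubated for 1 h in PBS with 2% milk and no ligand, then detected with Alexa488 antibodies. Fluorescence from o1-orientation probes (~5 replicates averaged) was converted to z-scores against 500 random hg19 background probes. Variable regions are seed direct-repeat (DR0–DR5) sites, all their single-nucleotide variants and half-site ablations.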

| Sequence | PBM binding z-score |
| --- | --- |
| GCTAGCAGGCCATGTGGGTCACTCAATGACGGGC | 0.49 |
| CGAACTACGTCATTGACAGGACAGTGAATAGTAA | -0.122 |
| CCTTACGGGTCACTCCAGGTTTTAGCATCGGAGT | 3.47 |
| CCAGAGAGGTGAGAAGGTAACTCAGCCTCGATTA | 0.23 |
| TCATATATGTAATACAGGTGAAAGTCGGCATCTA | 0.899 |
| CCTAGCAGGCCCATCTGGGTCACTCAAGGCTTGA | -0.0613 |
| TTACCAAGGCGAAAGGTCGTTGATGCACGCCTTG | 1.65 |
| CCGACTGGGGCATAGGTTACCATACTCAGTACGA | -0.0526 |
| CCTGCTAGGTCATGGTCAACTAATCTACAGTATG | 2 |
| AGAATGAGGTTACCAAAGATCAGGGATACGCTTG | 1.39 |
| AATACACGGTCACTAGGCCAGAGTAGGTACGAAT | 0.248 |
| CGACCTAGGTCAAGGACAGTGAATCTCCGCACGC | 1.96 |
| ATCTCTAGGTAACAGTTCAGTGAATCCCGAGGAT | 0.208 |
| ATCGAAAGGTCGTGAGCTGAGTATACAGAAAGGC | 2.95 |
| TGTCAAAGTTCAAAGGTACCGTAAGTATCCACAC | 4.41 |
| GCTTGTTGATCAAGGTTAAGAAAGACTAAGCTAA | 0.122 |
| CTCGAAAGGCCGTGCTCAGGTGAGTATACCAAAC | -0.528 |
| ATACCAAGGTGATCATGAGGTCGTTGATACTAAC | 3.38 |
| TCTTGTAGATCAAAGGTTGAGAAAGCCGAAGCCT | 0.408 |
| CCTCGGAGGACAGAAGGTCCGAGCTGTCCGCTTT | -0.656 |

| Sequence | PBM binding z-score |
| --- | --- |
| ACTCGGAGGACCAAGGTCAGAGCTACGCCAGTGA | 1.34 |
| TTACCAAGGTGAAACGTCGTTGATGCACGCCTTG | -0.243 |
| TTACCAAGGTGAAGGTCGCTGATCCCTCTGTAGA | 0.493 |
| CGTCCAAGTTCAAGGTAACGTAACAGAAAGCAGC | 2.45 |
| TTCCCAAGGTGAAAGGTCGTTGATGCACGCCTTG | 3.35 |
| AGAATGAGGTTACCAAGGATCAGGGAAACGCTTG | 2.03 |
| CCTACTGGGCCATCATGTCATTGATATCAACGTT | 0.0429 |
| TAGCCTAGGTTATTCAGGGGCCAGTATAGAAAGC | 0.101 |
| CCTTACGGCTCAAGGTTATAGCACGGGTGGTACG | 0.122 |
| CGAACTAGGTCATTTACAGGACAGTGAATAGTAA | 2.14 |
| ACAGACAGGTGAGTGACGGTAACTCAGCTGGACG | -0.336 |
| AATACAGGGTCATCGTAGGCCAGAGTGCGCACAG | 5.15 |
| GATACAGGGTCAAGGCCAGAGGACGCGTATTGAT | 4.11 |
| TCATATAGGTAAATGCTAGGTGAAAGGCCGATCT | 0.727 |
| CCTACTGGGCCAGGGTCATTGATCAGTCAAAGCA | 3.14 |
| GCGTCTGGGGCAAAGCAGGTTACCATAAGGTTGG | 0.117 |
| TGAATGAGGTTATACGATCAGGGAACGTTGCAAA | 0.918 |
| GATACCGGGTCAGCTAGAGGCCAGAGTATGGAAA | 2.26 |
| CCTTTTAGTTGACCATAAGGGCAACCGAAGCTCG | 1.28 |
| TCATATAGGTATATGCTAGGTGAAAGTCCGATCT | 0.832 |

Source: the supplement of paper PMC6555819
